Results on 39 compounds are retold here after PubChem BioAssay (NCATS).

Inconclusive results are not listed. A number with no mark means an inactive call. The source made the active and inactive calls. The call rests on the fitted dose curve; tested in HEK293 reporter line.
On the % scale 0 is the no-effect control and ±100 the full control effect; potency means the concentration at half of the fitted maximal effect.

The nature of the assay: qHTS for Inhibitors of the Functional Ribonucleoprotein Complex (vRNP) of Lassa (LASV) Arenavirus: LASV Primary Screen - GLuc reporter signal (AID 1347082). Further: nearly all actives have a fitted effect of over 60% in size. The following applies: LASV minigenome vRNP, Gaussia luciferase reporter; series mostly up to 57.5 µM; activity change, negative = inhibition: at the top concentration. In general terms: Quantitative high-throughput screening tests each substance at several concentrations.
With `CC(=O)Oc1ccc2c(=O)c(-c3ccccc3)c(C)oc2c1`, the “activity change, negative = inhibition” value is 0.593%.

Take `CCCCCOC(=O)CCC`: the “activity change, negative = inhibition” value is 7.15% [at 115 µM].

In the case of `C=C(C)[C@@H]1CC[C@@H](C)C[C@@H]1O`, the “activity change, negative = inhibition” value is -11.2% [at 115 µM].

Regarding `CCCCOC(=O)C(=O)OCCCC`, the “activity change, negative = inhibition” value is 2.68% [at 115 µM].

Turning to `CCC(C)(O)C(=O)N[C@H]1CCCN1C(=O)/C=C/c1ccccc1` (some centres undefined), the “activity change, negative = inhibition” value is 6.81%.

For the compound `CC(C)N(CCCNC(=O)Nc1ccc(C(C)(C)C)cc1)C[C@H]1O[C@@H](n2cc(Br)c3c(N)ncnc32)[C@H](O)[C@H]1O`, the “activity change, negative = inhibition” value was 1.09%.

`C=C1C(=O)OC2C=C(C)CCC=C(C)CCC12` (centres undefined): the “activity change, negative = inhibition” value was -22.9%.

`CNCC(=O)O`: the “activity change, negative = inhibition” value was 3.98%.

Regarding `COc1ccc(C[C@@H]2c3cc(O)c(OC)cc3CCN2C)cc1O`, the “activity change, negative = inhibition” value was 8.19%.

As for `COc1c2c(cc3oc(CO[C@@H]4O[C@H](CO)[C@@H](O)[C@H](O)[C@H]4O)cc(=O)c13)O[C@H](C(C)(C)O)C2`, the “activity change, negative = inhibition” value was 5.27%.

As for `COC(=O)/C=C\C(=O)O`, the “activity change, negative = inhibition” value was 4.59% [at 115 µM].

Regarding `CC(C)=C[C@H]1C[C@H](C)[C@H]2CC[C@H](C)c3c(O[C@@H]4OC[C@@H](O)[C@H](O)C4O)c(O)c(C)c1c32` (some centres undefined), the “activity change, negative = inhibition” value is -3.73%.

Turning to `COc1cc2c(cc1OC)[C@@H]1Cc3cc4c(cc3[C@H](C2)N1C)OCO4`, the “activity change, negative = inhibition” value was -5.29%.

Regarding `COc1c2c(c(CCC(=O)O)c3c1C=CC(C)(C)O3)OC(C)(C)C=C2`, the “activity change, negative = inhibition” value was 1.74%.

Turning to `O=C(O)CCCCCCCCCC(=O)O`, the “activity change, negative = inhibition” value is 13.4% [at 115 µM].

For the compound `CC[C@H](C)C(=O)N[C@H]1CCCN1C(=O)/C=C/c1ccccc1`, the “activity change, negative = inhibition” value is -7.56%.

Take `CC1=CC23C(=O)C(C=C(CO)[C@@H](O)[C@]2(O)[C@H]1O)[C@H]1[C@@H](C[C@H]3C)C1(C)C` (some centres undefined): the “activity change, negative = inhibition” value was 6.4%.

Consider `CCn1c(-c2nonc2N)nc2cncc(CNC3CCNCC3)c21`, for which the Potency is 24.3 µM (active).

As to `O=c1[nH]c(O)c(/C=C2\C=Nc3ccccc32)[nH]1`, the “activity change, negative = inhibition” value is -2.59%.

Regarding `C=C[C@]1(C)Cc2occ(C)c2C[C@H]1C(=C)C(=O)O`, the “activity change, negative = inhibition” value is 2.16%.

As to `COc1ccc(CO)cc1`, the “activity change, negative = inhibition” value is -3.18% [at 115 µM].

With `S=C(NCc1ccccc1)NCc1ccccc1`, the “activity change, negative = inhibition” value was -6.57%.

For the compound `CC1C(=O)OC2C1CCC1(C)CCC(=O)C(C)C21` (centres undefined), the “activity change, negative = inhibition” value is 10.6%.

Turning to `CCC(=O)OCCC(C)CCC=C(C)C` (centres undefined), the “activity change, negative = inhibition” value is -3.92% [at 115 µM].

In the case of `Nc1nc(N)c2[nH]cnc2n1`, the “activity change, negative = inhibition” value is 4.92%.

Turning to `CN1C2CCC1CC(OC(=O)c1cccc(O)c1)C2` (centres undefined), the “activity change, negative = inhibition” value was -4.21%.

With `COc1cc(N2CCN(C)CC2)ccc1Nc1nc(N)c(C(=O)c2c(Cl)cccc2Cl)s1`, the “activity change, negative = inhibition” value is 23.2%.

For `NC(C(=O)O)C1ON=C(Cl)C1O` (centres undefined), the “activity change, negative = inhibition” value is 3.23%.

For the compound `CC1(C)C2=CCCC(C)(C)[C@]23CC[C@H]1C3`, the “activity change, negative = inhibition” value is -18.7% [at 115 µM].

As for `CCN1CC2(COC(=O)c3ccccc3N)CCC(OC)C34C5CC6C(OC)CC(O)(C5C6OC)C(O)(C(OC)C23)C14` (centres undefined), the “activity change, negative = inhibition” value is 4.33%.

Regarding `NCCC(=O)c1ccccc1N`, the “activity change, negative = inhibition” value is -4.69%.

For `Cn1c2c(c(=O)c3ccccc31)CCC(C)(C)O2`, the “activity change, negative = inhibition” value was -1.97%.

Regarding `CC1(C)C[C@H]2C3=CCC4[C@@]5(C)CC[C@H](O)[C@](C)(CO)C5CC[C@@]4(C)[C@]3(C)C[C@H]3O[C@@H]1[C@H](O)[C@]32CO` (some centres undefined), the “activity change, negative = inhibition” value was 3.86%.

For `COc1cc2cc(Oc3ccc4ccc(=O)oc4c3)c(=O)oc2cc1O[C@@H]1O[C@H](CO)[C@@H](O)[C@H](O)[C@H]1O`, the “activity change, negative = inhibition” value is 0.207%.

Consider `CCN1CCC(n2cc(CNc3cc(Cl)c4ncc(C#N)c(Nc5ccc(F)c(Cl)c5)c4c3)nn2)CC1`, for which the “activity change, negative = inhibition” value is 7.86%.

As to `CSCCCN=C=S`, the “activity change, negative = inhibition” value was 12.4% [at 115 µM].

For the compound `CCCC(C)C(O)CC` (centres undefined), the “activity change, negative = inhibition” value is 5.45% [at 115 µM].

`CCCCN`: the “activity change, negative = inhibition” value is -6.84%.

For `C=C(CO)CC1CC(O)[C@]2(C)OC3CC4OC5C[C@]6(C)O[C@]7(C)CCC8OC9C[C@]%10(C)OC%11C(C)=CC(=O)OC%11CC%10OC9C[C@@H](C)C8OC7CC6O[C@]5(C)C/C=C\C4OC3CC2O1` (some centres undefined), the “activity change, negative = inhibition” value was -4.63%.
